Our source for the max response, outcome and Potency values is PubChem BioAssay (NCATS).

The nature of experiment [1]: qHTS Assay for Identifying Gametocytocidal Compounds (AID 743244).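 For max response: % is set by controls: 0 for no effect and ±100 for the full control effect; actives lower the fluorescent signal which means gametocytes are killed.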 Note: potency is the fitted concentration of half-maximal effect. The conditions noted are these: P. falciparum 3D7 stage III-V gametocytes, alamarBlue, 72 h; max response: hits give low values. Put shortly:
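Compounds are pinned into medium, gametocytes (stage III–V, 3D7, 20,000 cells/well) added, and plates held 72 h at 37 °C in 5% CO2. AlamarBlue follows for 24 h before fluorescence reading.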
For orientation: In qHTS, concentration-response curves come from the screen itself.

Experiment [2] is described as follows: qHTS for compounds that reverse cellular toxicity of Amyloid beta (A-beta) peptide in yeast: LOPAC Validation Assay (AID 720559).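 Note: plate controls were DMSO for no effect and equimolar ferric chloride plus clioquinol rescue for full effect.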 Put shortly: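 Yeast expressing toxic A-beta grown with pinned compounds at 30 C for 48 hr. Growth measured as absorbance at 600 nm; data normalized to DMSO and to an equimolar FeCl3/clioquinol mixture as positive control.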
A short description of experiment [3]: qHTS for Activators of Parkin Expression: LOPAC Validation Assay (NLuc Reporter) (AID 720572;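 note: 0% = DMSO and 100% = positive control compound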). In short, it runs like this: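 Neuronal line stably carrying a FLuc/NLuc coincidence reporter under the Parkin promoter, seeded 24 h, then dosed in 7-point series for 24 h at 37 C. NLuc luminescence read after FLuc; normalized to DMSO and positive control (100%).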

Experiment [4] can be described thus: qHTS for Activators of Parkin Expression: LOPAC Validation Assay (FLuc Reporter) (AID 720573;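 note: 0% = DMSO and 100% = positive control compounds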). Put shortly: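 Neuronal cell line stably expressing FLuc/NLuc coincidence reporter under the Parkin promoter, 1,500 cells/well, dosed 24 h after seeding in 7-point series for 24 h at 37 C. FLuc luminescence read; normalized to DMSO and positive control (100%).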
Experiment [5] concerns the target T1, Hexokinase-4 (Homo sapiens) + Glucokinase regulatory protein (Homo sapiens) (UniProt P35557+Q14397). Description: qHTS assay for inhibitors of recombinant human GCK-GKRP interaction: Diaphorase-coupled assay (AID 743205). In short, it runs like this: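 Compounds pre-incubated 20 min with substrate, then 10 nM GST-GCK with 10 nM FLAG-GKRP added. GCK activity coupled via G6PDH and diaphorase to resorufin (5 mM glucose, 0.4 mM ATP, 0.15 mM NADP+, pH 7.6), read kinetically over 30 minutes at Ex 525/Em 590 nm.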

In experiment [6] the target is T1, Hexokinase-4 (Homo sapiens) + Glucokinase regulatory protein (Homo sapiens). The experiment can be described thus: qHTS assay for inhibitors of recombinant human GCK-GKRP interaction: HTRF assay (AID 743207).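 Note: 0% = DMSO with GCK present and -100% = DMSO wells lacking GCK.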 In short, it runs like this: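 HTRF binding of 5 nM GST-GCK and 5 nM FLAG-GKRP with 2 uM S6P in pH 7.1 Hepes buffer (MgCl2, KCl, DTT, Tween 20, BSA). Anti-FLAG XL665 and anti-GST donor added, 60 min at room temperature; 665/615 nm read, normalized to with- and without-GCK controls.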

“And” between values parts separate entries of the source, which are not always exact repeats. Equal values may be shown once. Unmarked numbers belong to inactive results. Records with an inconclusive call do not appear. More than one record can exist for a structure, and the calls need not agree. The source made the active and inactive calls. Calls come from the whole dose curve; as a rule, active = well fitted curve in the direction sought with a large enough effect; inconclusive = small, poorly fitted or top-dose-only effect, or another doubt; inactive = no such curve, though single readings can be large; an effect the other way counts as inactive or inconclusive.

T1 sequence (P35557 whole entry, looked up): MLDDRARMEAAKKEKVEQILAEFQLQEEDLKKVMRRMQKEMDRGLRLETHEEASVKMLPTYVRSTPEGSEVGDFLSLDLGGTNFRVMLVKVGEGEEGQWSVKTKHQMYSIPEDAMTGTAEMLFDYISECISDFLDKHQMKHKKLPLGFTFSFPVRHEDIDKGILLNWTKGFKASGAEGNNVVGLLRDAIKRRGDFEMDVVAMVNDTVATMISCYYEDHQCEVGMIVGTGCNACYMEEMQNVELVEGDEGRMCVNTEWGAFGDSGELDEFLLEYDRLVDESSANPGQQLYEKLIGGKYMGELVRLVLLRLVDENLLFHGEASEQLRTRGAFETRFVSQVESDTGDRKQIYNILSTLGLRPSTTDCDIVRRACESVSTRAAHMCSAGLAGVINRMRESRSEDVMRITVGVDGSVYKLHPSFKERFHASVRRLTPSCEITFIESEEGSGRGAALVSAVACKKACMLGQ
T1 sequence (Q14397 whole entry, looked up): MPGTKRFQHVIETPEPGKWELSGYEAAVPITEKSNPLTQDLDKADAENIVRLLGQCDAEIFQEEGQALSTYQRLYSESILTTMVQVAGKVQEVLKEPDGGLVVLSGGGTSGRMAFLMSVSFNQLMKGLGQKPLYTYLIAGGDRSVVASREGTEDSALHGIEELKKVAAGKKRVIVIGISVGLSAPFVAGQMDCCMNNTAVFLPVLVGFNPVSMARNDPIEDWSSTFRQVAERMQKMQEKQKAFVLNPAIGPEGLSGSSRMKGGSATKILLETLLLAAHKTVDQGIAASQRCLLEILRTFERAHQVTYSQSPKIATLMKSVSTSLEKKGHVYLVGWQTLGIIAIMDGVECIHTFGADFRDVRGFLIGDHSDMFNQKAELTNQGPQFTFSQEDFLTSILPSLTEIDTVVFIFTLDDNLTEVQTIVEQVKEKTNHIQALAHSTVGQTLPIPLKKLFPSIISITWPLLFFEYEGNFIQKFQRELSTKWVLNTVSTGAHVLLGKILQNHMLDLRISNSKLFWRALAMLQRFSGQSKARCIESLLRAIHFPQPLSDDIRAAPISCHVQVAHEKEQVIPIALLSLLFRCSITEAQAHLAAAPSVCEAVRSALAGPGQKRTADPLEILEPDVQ

Turning to `CC(=O)Oc1cc2c(s1)CCN(C(C(=O)C1CC1)c1ccccc1F)C2` (stereo not given), the max response in experiment [1] was 3.57%.

With `COc1ccccc1N1CCN(CCCNc2cc(=O)n(C)c(=O)n2C)CC1`, the result in experiment [2], in experiment [5] and in experiment [6] was inactive. Moreover, the Potency entry in experiment [3] and in experiment [4] was “inactive” in each case. Moreover, the max response in experiment [1] is 9.05% and -4.71% and 2.95%.

Turning to `CCN(CC)C(=O)c1ccc(O)c(OC)c1`, the call in experiment [2], in experiment [5] and in experiment [6] was inactive. For the same compound, the Potency result in experiment [3] and in experiment [4] was “inactive” each time. Further, the max response in experiment [1] is 14.2% and 0.626% and 4.97%.

In the case of `O=C(O)c1c(Cl)c(Cl)c(Cl)c(Cl)c1-c1c2cc(I)c(=O)c(I)c-2oc2c(I)c(O)c(I)cc12`, the max response in experiment [1] was -8.78%.

As to `C[C@@H](O)[C@H]1C(=O)N2C(C(=O)O)=C(S[C@@H]3CN[C@H](C(=O)N(C)C)C3)[C@H](C)[C@H]12`, in experiment [1], the max response was 2.89%.

As for `COC(=O)[C@@H]1[C@H]2C[C@H]3c4[nH]c5ccccc5c4CCN3C[C@@H]2CC[C@@H]1O`, the result in experiment [2], in experiment [5] and in experiment [6] was inactive. Moreover, the Potency result in experiment [3] and in experiment [4] was “inactive” each time. In addition, the max response in experiment [1] was 29.3% and 18.6%.

`Clc1ccc(C(c2ccc(Cl)cc2)n2cc[n+](CC(OCc3ccc(Cl)cc3Cl)c3ccc(Cl)cc3Cl)c2)cc1` (stereo not given): the result in experiment [2] and in experiment [5] was inactive. Besides, the Potency entry in experiment [3] and in experiment [4] was “inactive” in each case.

As to `Clc1ccc(Cn2c(CN3CCCC3)nc3ccccc32)cc1`, the result in experiment [2], in experiment [5] and in experiment [6] was inactive. The Potency result in experiment [3] and in experiment [4] was “inactive” throughout.

As for `O=C1NCC2(CCN(CCc3ccccc3)CC2)O1`, the call in experiment [2], in experiment [5] and in experiment [6] was inactive. Besides, the Potency result in experiment [3] and in experiment [4] was “inactive” throughout. Moreover, the max response in experiment [1] was 1.69% and 18.3%.

In the case of `CCN(CC)CCOC(=O)c1ccc(N)cc1`, the compound was classed as inactive in experiment [2], in experiment [5] and in experiment [6]. The Potency entry in experiment [3] and in experiment [4] was “inactive” each time. For the same compound, in experiment [1], the max response was 17.2% and 7.74%.

On to `CCCCCN(C)CCC(O)(P(=O)(O)O)P(=O)(O)O`, for which the result in experiment [2], in experiment [5] and in experiment [6] was inactive. For the same compound, the Potency entry in experiment [3] and in experiment [4] was “inactive” each time.

Regarding `CCN1CCC[C@H]1CNC(=O)c1cc(S(N)(=O)=O)ccc1OC`, the compound was called inactive in experiment [2], in experiment [5] and in experiment [6]. The Potency entry in experiment [3] and in experiment [4] was “inactive” in each case. Further, the max response in experiment [1] was 11.5% and 6.55%.

Turning to `COc1ccc(Cc2nccc3cc(OC)c(OC)cc23)cc1OC`, the outcome in experiment [2] and in experiment [6] was inactive. For the same compound, the Potency entry in experiment [3] and in experiment [4] was “inactive” each time.

As for `CC(C)(C)c1ccc(C(O)CCCN2CCC(C(O)(c3ccccc3)c3ccccc3)CC2)cc1` (stereo not given), the compound was classed as inactive in experiment [2]. In addition, the Potency result in experiment [3] and in experiment [4] was “inactive” in each case.

For the compound `NCCS`, the outcome in experiment [2], in experiment [5] and in experiment [6] was inactive. The Potency result in experiment [3] and in experiment [4] was “inactive” throughout. In addition, the max response in experiment [1] was -3.42% and 10.4% and 19.2%.

With `CC(C(=O)O)c1ccc(-c2ccccc2)c(F)c1` (stereo not given), the max response in experiment [1] was 6.81%.

Turning to `CC[C@]1(O)C[C@@H]2CN(CCc3c([nH]c4ccccc34)[C@@](C(=O)OC)(c3cc4c(cc3OC)N(C)[C@H]3[C@@](O)(C(=O)OC)[C@H](OC(C)=O)[C@]5(CC)C=CCN6CC[C@]43[C@@H]65)C2)C1`, in experiment [1], the Potency is 15.8 µM (active) and the max response is -2.09%.

For `Cc1cccc(C)c1OCC(C)N` (stereo not given), the result in experiment [2], in experiment [5] and in experiment [6] was inactive. Also, the Potency result in experiment [3] and in experiment [4] was “inactive” throughout. In experiment [1], the max response was 9.33% and -4.15% and 13.1%.
